Records with an inconclusive call do not appear. A call without a number means that no potency is given here. Activity calls are given as the source filed them. Calls come from the whole dose curve; as a rule, active = well fitted cell-killing curve with a large enough effect in the repeat runs; inconclusive = weak or mixed curves, or effect the other way; inactive = no such curve, though single readings can be large or run the other way.

The nature of this experiment: qHTS assay to identify small molecule antagonists of the vitamin D receptor (VDR) signaling pathway - cell viability counter screen (AID 743225). Note: nearly all actives have a fitted effect of over 50% in size. Particulars: VDR-bla HEK293T viability, CellTiter-Glo luminescence, 16 h; series mostly up to 61 µM. From the text:
U.S. Tox21 Program National Center for Advancing Translational Sciences [NCATS] NIH Chemical Genomics Center [NCGC] U.S. Environmental Protection Agency [EPA] National Institutes of Environmental Health Sciences [NIEHS] National Toxicology Program [NTP] U.S. Food and Drug Administration [FDA] Tox21 Assay Overview: The vitamin D receptor (VDR), a member of nuclear hormone receptor superfamily, plays a critical role in calcium homeostasis and bone metabolism. It is also involved in cell differentiation and growth, and thrombogenicity. To identify the compounds that inhibit VDR signaling, the VDR-UAS-bla HEK 293T cell line (Invitrogen, Carlsbad, CA, USA) containing a beta-lactamase reporter gene under the control of an upstream activator sequence (UAS) was used to screen the Tox21 10K compound library. The cytotoxicity of the Tox21 compound library against the VDR-bla cell line was tested in parallel by measuring the cell viability using CellTiter-Glo assay (Promega, Madison, WI) in the same wells.
Tox21 Assay Protocol Summary: VDR-bla cells were dispensed at 2,000 cells/5 uL of assay medium per well into black wall/clear-bottom 1536-well plates using a Multidrop Combi (Thermo Fisher Scientific, Waltham, MA) dispenser. After the assay plates were incubated at a 37C and 5% CO2 for 4 h, 23 nL of compounds dissolved in DMSO, positive controls or DMSO only was transferred to the assay plate by a Pintool station (Kalypsys, San Diego, CA), followed by addition of 1 uL of 1-alpha, 25-Dihydroxy Vitamin D3 (3 nM, final concentration in the wells) using a Bioraptr Flying Reagent Dispenser (FRD) workstation (Beckman Coulter, Indianapolis, IN). The plates were incubated at 37C and 5% CO2 for 16 h, and then 1 uL of LiveBLAzerTM B/G FRET substrate was added using a Bioraptr FRD. The plates were incubated at room temperature for 2 h and fluorescence intensity was measured by an Envision plate reader (PerkinElmer, Shelton, CT). For cell viability readout that measures cytotoxicity, 3 ul/well of CellTiter-Glo reagent was added into the assay plates using a Bioraptr FRD. After 30 min incubation at room temperature, the luminescence intensity in the plates was measured using a ViewLux plate reader (PerkinElmer).
Take `COc1cc(C(C)(C)C)c(O)c(C(C)(C)C)c1`: the Potency entry was “inactive”. With `Cc1ccc(C(N)=O)cc1N`, the Potency result is “inactive”. Next, `CC/C(=C\C(=N/O)C(N)=O)C(C)[N+](=O)[O-]` (stereo not given): “inactive”; `CCCOc1ccc2nc(NC(=O)OC)[nH]c2c1`: “inactive”. Turning to `CCCCCC/C=C/C=O`, the Potency result is “inactive”. As for `Cc1cc(NC(=O)C(=O)O)cc(C)c1Oc1ccc(O)c2c1CCC2`, the Potency result was “inactive”.

Turning to `Oc1ccc(Sc2ccc(O)cc2)cc1`, the Potency result was “inactive”. Next, `Nc1ccc(C(=O)N2CC3CC(CN(Cc4ccccc4)C3)C2)cc1`: “inactive”; `C=CCCCCCC`: “inactive”.

`ClC(Cl)(Cl)c1ccc(C(Cl)(Cl)Cl)cc1`: the Potency entry is “inactive”. As for `Cc1occc1S`, the Potency result is “inactive”. `OCCC1CCCCN1` (stereo not given): the Potency result was “inactive”. The result for `NCc1ccccc1` reads “inactive”; that for `CCCCCCCCCCCCCCC1CO1` (stereo not given), “inactive”.

On to `CCCCCOC(=O)COc1cc(N2C(=O)C3=C(CCCC3)C2=O)c(F)cc1Cl`, for which the Potency result is “inactive”. The result for `O=[N+]([O-])c1cc[n+]([O-])cc1` reads “inactive”; that for `CC[C@H](C)[C@@H](C(=O)O)n1sc2ccccc2c1=O`, “inactive”.

As for `Cc1ccc(C(=O)C(C)CN2CCCCC2)cc1` (stereo not given), the Potency result was “inactive”. Next, `CCCCCCCCC(CO)CCCCCC` (stereo not given): “inactive”; `CN1CCC(OC(c2ccccc2)c2ccccc2)CC1`: “inactive”; `CC(=O)O[C@H]1C[C@@H]2CC[C@@H]3[C@H](CC[C@@]4(C)[C@H]3C[C@H]([N+]3(C)CCCCC3)[C@@H]4OC(C)=O)[C@@]2(C)C[C@@H]1N1CCCCC1`: “inactive”. The result for `CC(C(=O)O)c1ccc(C(=O)c2ccccc2)s1` (stereo not given) reads “inactive”. For the molecule `CCN(CC)C(C)CN1c2ccccc2Sc2ccccc21` (stereo not given), the Potency entry is “inactive”. `O=[N+]([O-])c1cccc(Cl)c1Cl`: the Potency entry is “inactive”. `Cl/C(=C\n1cncn1)c1ccc(Cl)cc1Cl`: the Potency entry is “inactive”. For the molecule `Nc1nc(CC(=O)O)cs1`, the Potency result is “inactive”.

For the molecule `CCCCOc1cc(C(=O)OCCN(CC)CC)ccc1N`, the Potency result is “inactive”. The result for `CCCC(=O)OCC` reads “inactive”; that for `CCOc1nc2cccc(C(=O)O)c2n1Cc1ccc(-c2ccccc2-c2nn[nH]n2)cc1`, “inactive”; that for `Cn1c(NCCN(CCO)CCCc2ccc([N+](=O)[O-])cc2)cc(=O)n(C)c1=O`, “inactive”.

Regarding `CCCCc1cc2ccccc2c(OCCN(C)C)n1`, the Potency entry was “inactive”. The result for `Cc1cccc(Oc2ccccc2)c1` reads “inactive”; that for `C#CCOC(=O)[C@@H](C)Oc1ccc(Oc2ncc(Cl)cc2F)cc1`, “inactive”. The result for `Oc1ccc(O)c2c(O)cccc12` reads “inactive”; that for `O=C=NC1CCC(CC2CCC(N=C=O)CC2)CC1` (stereo not given), “inactive”. For the molecule `O=C(O)C(c1ccc(Cl)cc1)c1ccc(Cl)cc1`, the Potency result is “inactive”. For `O=C(O)c1cn(C2CC2)c2cc(Cl)c(F)cc2c1=O`, the Potency entry was “inactive”. The result for `CC(C)c1cccc(C(C)C)c1NC(=O)NS(=O)(=O)c1cc(C(C)(C)O)co1` reads “inactive”.

`CCCCCCCCN(C)C`: the Potency entry was “inactive”. The result for `CCCCCCc1ccc(N)cc1` reads “inactive”.

The record behind these values is PubChem BioAssay (Tox21).
